Targets with a hit are over-represented here; the source holds about 8,800 in all. About 0.5% of all pairs of compound and target were hits. Values without a mark were called inactive.
Key:
Experiment in all cases: log2 fold change, soluble protein after heating vs DMSO (PISA); higher = thermal stabilisation; K562 lysate, 10 uM; active = over 0.2 and 3.5 SD of the protein, either way, in both replicates (recomputed)
nilotinib = compound: Cc1cn(-c2cc(NC(=O)c3ccc(C)c(Nc4nccc(-c5cccnc5)n4)c3)cc(C(F)(F)F)c2)cn1 [nilotinib]
Procedure, shortened: (§1)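 Quantification was by TMTpro 16plex LC-MS/MS with equalised channel sums, applied to the supernatant after 21,000xg for 90 min. Samples were crude K562 extract at 1 mg/mL protein in PBS pH 7.4 with 1 mM MgCl2, treated with 10 μM compound for 30 min, heated for 3 min across 48°C-58°C, pooled and brought to 0.5% NP-40 at 4°C. Values are log-two fold changes in thermal stability relative to solvent controls, from duplicates.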

[1] = compound: Cc1nc(Nc2n[nH]c3c2CN(C(=O)N[C@H](CN(C)C)c2ccccc2)C3(C)C)c2sccc2n1
Procedure, shortened: as §1

dasatinib = compound: Cc1nc(Nc2ncc(C(=O)Nc3c(C)cccc3Cl)s2)cc(N2CCN(CCO)CC2)n1 [dasatinib]
Procedure, shortened: as §1

[2] = compound: Cc1ncc(-c2ccnc(Nc3ccc(S(C)(=O)=O)cc3)n2)n1C(C)C
Procedure, shortened: as §1

[3] = compound: Cn1cc(-c2ccc3c(c2)CCN3C(=O)Cc2cccc(C(F)(F)F)c2)c2c(N)ncnc21
Procedure, shortened: as §1

quisinostat = compound: Cn1cc(CNCC2CCN(c3ncc(C(=O)NO)cn3)CC2)c2ccccc21 [quisinostat]
Procedure, shortened: as §1

tipifarnib = compound: Cn1cncc1[C@@](N)(c1ccc(Cl)cc1)c1ccc2c(c1)c(-c1cccc(Cl)c1)cc(=O)n2C [tipifarnib]
Procedure, shortened: as §1

[4] = compound: NC(=O)Nc1cc(-c2cccc(F)c2)sc1C(=O)N[C@H]1CCCNC1
Procedure, shortened: as §1

[5] = compound: NC(=O)c1cnc(N[C@@H]2CCCC[C@@H]2N)nc1Nc1cccc(-n2nccn2)c1
Procedure, shortened: as §1

[6] = compound: NC1(c2ccc(-c3nc4ccn5c(=O)[nH]nc5c4cc3-c3ccccc3)cc2)CCC1
Procedure, shortened: as §1

UniProt Q8N6T3, sequence (Q8N6T3 whole entry, looked up): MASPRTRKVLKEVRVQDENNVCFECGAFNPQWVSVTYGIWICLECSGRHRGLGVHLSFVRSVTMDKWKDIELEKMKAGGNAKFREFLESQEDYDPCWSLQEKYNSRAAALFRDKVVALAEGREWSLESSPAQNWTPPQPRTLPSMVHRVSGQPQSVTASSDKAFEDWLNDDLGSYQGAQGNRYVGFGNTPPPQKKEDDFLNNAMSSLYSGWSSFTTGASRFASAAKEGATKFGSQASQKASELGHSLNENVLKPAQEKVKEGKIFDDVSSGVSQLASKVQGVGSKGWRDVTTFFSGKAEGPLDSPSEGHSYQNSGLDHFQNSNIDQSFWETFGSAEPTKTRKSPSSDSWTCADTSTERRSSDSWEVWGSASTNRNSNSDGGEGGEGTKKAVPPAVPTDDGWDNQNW
UniProt Q9BTT0, sequence (Q9BTT0 whole entry, looked up): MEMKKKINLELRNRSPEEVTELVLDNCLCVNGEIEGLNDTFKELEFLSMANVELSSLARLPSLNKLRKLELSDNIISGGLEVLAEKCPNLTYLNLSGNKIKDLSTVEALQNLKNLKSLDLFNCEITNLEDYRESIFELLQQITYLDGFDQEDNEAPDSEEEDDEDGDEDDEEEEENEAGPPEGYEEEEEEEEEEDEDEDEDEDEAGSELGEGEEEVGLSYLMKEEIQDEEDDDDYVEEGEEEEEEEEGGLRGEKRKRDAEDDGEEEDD
UniProt P24752, sequence (P24752 whole entry, looked up): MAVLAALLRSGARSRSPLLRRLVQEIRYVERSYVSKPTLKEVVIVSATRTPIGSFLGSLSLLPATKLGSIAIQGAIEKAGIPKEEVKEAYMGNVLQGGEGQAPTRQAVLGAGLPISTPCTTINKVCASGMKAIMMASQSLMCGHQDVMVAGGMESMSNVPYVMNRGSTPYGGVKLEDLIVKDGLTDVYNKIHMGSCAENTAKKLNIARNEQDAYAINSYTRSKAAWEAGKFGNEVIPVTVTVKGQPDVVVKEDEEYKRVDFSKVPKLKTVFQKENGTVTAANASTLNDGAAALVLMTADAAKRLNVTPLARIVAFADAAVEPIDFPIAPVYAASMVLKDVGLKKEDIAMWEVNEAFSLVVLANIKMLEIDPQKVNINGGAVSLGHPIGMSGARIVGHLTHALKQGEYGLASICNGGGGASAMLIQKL
UniProt O60488, sequence (O60488 whole entry, looked up): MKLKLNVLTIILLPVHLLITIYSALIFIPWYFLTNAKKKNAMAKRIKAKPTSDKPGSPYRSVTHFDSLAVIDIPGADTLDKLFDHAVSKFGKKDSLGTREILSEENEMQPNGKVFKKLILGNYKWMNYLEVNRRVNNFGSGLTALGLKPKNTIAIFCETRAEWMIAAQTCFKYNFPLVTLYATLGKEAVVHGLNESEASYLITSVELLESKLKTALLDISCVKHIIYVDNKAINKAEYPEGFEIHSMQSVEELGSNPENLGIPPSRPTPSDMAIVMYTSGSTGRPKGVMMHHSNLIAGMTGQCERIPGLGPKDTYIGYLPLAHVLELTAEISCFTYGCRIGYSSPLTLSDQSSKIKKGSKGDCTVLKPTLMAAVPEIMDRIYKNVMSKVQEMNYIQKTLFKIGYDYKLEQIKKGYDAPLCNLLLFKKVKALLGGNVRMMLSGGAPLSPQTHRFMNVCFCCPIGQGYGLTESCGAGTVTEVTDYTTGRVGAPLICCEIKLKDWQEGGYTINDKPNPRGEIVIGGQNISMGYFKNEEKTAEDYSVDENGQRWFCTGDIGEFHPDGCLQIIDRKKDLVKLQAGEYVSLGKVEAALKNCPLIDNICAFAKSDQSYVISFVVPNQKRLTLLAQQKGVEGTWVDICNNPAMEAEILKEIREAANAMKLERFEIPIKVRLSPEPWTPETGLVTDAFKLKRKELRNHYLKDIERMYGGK
UniProt Q9BXX3, sequence (Q9BXX3 whole entry, looked up): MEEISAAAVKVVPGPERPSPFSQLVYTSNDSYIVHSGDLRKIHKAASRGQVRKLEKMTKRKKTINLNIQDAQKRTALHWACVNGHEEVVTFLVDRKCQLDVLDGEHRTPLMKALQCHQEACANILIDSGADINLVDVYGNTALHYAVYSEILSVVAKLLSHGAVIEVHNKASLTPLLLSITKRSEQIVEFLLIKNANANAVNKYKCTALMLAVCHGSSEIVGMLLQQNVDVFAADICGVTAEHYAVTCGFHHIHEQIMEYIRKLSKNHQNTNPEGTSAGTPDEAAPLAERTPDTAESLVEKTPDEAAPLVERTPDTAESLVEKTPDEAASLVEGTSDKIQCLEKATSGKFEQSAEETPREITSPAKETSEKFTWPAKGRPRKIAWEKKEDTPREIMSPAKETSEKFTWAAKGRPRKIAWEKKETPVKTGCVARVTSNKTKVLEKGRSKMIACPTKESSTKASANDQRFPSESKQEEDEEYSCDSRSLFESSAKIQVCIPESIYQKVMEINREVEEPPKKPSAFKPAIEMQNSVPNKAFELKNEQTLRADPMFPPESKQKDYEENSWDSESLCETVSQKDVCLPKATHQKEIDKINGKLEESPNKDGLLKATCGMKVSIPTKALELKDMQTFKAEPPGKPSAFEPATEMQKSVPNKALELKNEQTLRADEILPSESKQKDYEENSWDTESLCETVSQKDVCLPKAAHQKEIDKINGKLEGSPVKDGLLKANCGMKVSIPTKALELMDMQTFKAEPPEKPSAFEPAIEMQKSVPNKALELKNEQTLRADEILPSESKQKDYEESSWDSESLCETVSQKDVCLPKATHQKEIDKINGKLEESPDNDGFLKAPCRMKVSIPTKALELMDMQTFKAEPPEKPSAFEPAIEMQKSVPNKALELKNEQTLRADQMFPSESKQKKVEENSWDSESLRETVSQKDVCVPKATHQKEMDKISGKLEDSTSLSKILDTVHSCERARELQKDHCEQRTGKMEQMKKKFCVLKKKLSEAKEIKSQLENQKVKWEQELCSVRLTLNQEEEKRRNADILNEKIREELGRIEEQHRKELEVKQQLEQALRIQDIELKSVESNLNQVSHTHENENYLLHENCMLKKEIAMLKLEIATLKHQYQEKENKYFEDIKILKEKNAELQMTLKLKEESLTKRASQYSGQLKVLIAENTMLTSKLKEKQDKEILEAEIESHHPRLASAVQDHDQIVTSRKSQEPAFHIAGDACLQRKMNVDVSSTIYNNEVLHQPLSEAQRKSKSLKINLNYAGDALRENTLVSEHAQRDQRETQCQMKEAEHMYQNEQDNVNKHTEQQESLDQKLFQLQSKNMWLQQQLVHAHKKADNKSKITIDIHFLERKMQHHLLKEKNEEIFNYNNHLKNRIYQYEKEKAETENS
UniProt P55263, sequence (P55263 whole entry, looked up): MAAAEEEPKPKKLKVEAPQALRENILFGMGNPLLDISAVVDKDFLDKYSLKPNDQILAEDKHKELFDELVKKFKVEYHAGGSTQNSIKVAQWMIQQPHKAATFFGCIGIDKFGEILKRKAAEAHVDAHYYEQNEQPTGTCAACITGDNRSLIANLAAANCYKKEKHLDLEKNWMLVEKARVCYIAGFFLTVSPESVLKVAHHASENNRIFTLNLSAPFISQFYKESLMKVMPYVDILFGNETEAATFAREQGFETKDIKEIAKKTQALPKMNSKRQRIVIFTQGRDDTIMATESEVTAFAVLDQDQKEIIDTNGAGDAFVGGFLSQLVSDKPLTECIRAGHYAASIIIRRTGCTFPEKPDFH
UniProt P08243, sequence (P08243 whole entry, looked up): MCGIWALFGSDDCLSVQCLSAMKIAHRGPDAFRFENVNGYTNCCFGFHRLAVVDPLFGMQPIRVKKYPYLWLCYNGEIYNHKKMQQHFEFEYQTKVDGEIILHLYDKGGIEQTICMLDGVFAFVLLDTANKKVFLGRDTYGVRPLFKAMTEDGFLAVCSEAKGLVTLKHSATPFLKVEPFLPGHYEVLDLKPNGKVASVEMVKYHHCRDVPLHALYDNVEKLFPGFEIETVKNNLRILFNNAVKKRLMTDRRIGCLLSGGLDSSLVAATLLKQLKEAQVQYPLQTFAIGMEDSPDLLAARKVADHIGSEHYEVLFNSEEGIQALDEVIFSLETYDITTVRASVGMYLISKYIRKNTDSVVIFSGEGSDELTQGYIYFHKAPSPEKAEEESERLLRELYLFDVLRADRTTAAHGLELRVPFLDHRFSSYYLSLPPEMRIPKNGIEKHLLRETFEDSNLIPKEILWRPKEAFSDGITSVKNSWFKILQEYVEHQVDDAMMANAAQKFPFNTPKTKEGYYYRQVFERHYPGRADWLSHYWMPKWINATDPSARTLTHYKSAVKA
UniProt Q9BRQ8, sequence (Q9BRQ8 whole entry, looked up): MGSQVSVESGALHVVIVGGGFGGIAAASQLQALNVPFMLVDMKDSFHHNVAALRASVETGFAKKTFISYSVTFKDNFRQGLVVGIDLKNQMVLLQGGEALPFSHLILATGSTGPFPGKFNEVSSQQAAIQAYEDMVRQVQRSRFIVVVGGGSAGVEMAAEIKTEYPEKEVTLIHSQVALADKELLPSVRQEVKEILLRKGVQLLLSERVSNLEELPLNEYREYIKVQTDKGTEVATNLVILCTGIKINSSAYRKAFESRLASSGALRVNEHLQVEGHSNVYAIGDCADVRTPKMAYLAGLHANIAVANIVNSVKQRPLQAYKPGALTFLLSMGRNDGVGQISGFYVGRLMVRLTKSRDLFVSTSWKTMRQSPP
UniProt P00352, sequence (P00352 whole entry, looked up): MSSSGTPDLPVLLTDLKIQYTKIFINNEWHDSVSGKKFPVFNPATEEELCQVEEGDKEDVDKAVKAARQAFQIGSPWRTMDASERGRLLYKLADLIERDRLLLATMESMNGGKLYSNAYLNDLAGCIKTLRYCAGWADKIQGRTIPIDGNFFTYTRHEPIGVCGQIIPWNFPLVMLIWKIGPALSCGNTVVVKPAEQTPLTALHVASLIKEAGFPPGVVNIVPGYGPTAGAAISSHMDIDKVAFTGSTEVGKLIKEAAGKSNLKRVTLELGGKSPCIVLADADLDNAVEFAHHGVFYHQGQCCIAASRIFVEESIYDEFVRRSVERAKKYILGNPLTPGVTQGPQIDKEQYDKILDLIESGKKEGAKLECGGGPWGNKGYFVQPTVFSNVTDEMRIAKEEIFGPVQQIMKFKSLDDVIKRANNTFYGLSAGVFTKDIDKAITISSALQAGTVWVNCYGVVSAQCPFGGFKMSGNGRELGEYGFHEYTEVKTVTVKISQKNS

Target | log2 fold change (nilotinib) | log2 fold change [1] | log2 fold change (dasatinib) | log2 fold change [2] | log2 fold change [3] | log2 fold change (quisinostat) | log2 fold change (tipifarnib) | log2 fold change [4] | log2 fold change [5] | log2 fold change [6]
AK4 (UniProt P27144) | -0.006 | 0.003 | -0.04 | 0.042 | 0.04 | -0.012 | 0.001 | 0.018 | -0.023 | -0.012
ASNS (UniProt P08243) | -0.004 | -0.008 | -0.039 | -0.018 | 0.025 | 0.027 | 0.017 | 0.027 | -0.01 | -0.028
AMDHD2 isoform 3 (UniProt Q9Y303) | 0.011 | -0.076 | -0.043 | -0.027 | 0.026 | 0.035 | 0.01 | -0.011 | -0.022 | 0.002
ANKRD30A (UniProt Q9BXX3) | -0.008 | -0.012 | 0.006 | -0.039 | -0.017 | 0.179 | 0.15 | 0.047 | 0.807 | –
AP3D1 isoform 5 (UniProt O14617) | -0.001 | 0.018 | -0.043 | 0.002 | 0.003 | -0.002 | -0.002 | 0.016 | -0.007 | 0.03
ARL8A (UniProt Q96BM9) | 0.003 | 0.049 | 0.037 | 0.091 | -0.049 | 0.17 | -0.203 | 0.153 | 0.247 | -0.054
ABHD11 (UniProt Q8NFV4) | -0.001 | -0.021 | -0.005 | -0.044 | 0.079 | 0.081 | 0.042 | -0.016 | 0.04 | -0.003
ADAR isoform 4 (UniProt P55265) | 0.006 | 0.012 | -0.026 | -0.027 | 0.009 | -0.114 | -0.009 | 0.015 | -0.009 | 0.029
ACAT1 (UniProt P24752) | 0.028 | -0.021 | 0.015 | 0.019 | -0.029 | -0.006 | 0.044 | -0.001 | -0.005 | 0.021
AK1 (UniProt P00568) | 0.023 | 0.008 | -0.038 | 0.015 | 0.011 | 0.118 | 0.056 | 0.004 | 0.003 | 0.009
AMPD3 isoform 4 (UniProt Q01432) | -0.002 | 0.027 | 0.014 | -0.021 | -0.013 | 0.038 | 0.032 | -0.012 | -0.017 | 0.012
AIF1L (UniProt Q9BQI0) | -0.263 | -0.176 | 0.118 | 0.142 | -0.058 | -0.075 | 0.123 | -0.112 | -0.012 | 0.016
ALDH1L2 (UniProt Q3SY69) | -0.013 | 0.01 | -0.021 | 0.012 | 0.046 | -0.027 | 0.012 | 0.026 | 0.05 | -0.042
AHCYL1 (UniProt O43865) | -0.077 | -0.011 | -0.015 | 0.021 | 0.02 | -0.079 | -0.001 | 0.066 | -0.005 | -0.087
ABCF2 isoform 2 (UniProt Q9UG63) | 0.001 | -0.001 | -0.036 | -0.024 | 0.005 | -0.022 | 0.002 | 0.042 | -0.002 | -0.023
ACIN1 isoform 5 (UniProt Q9UKV3) | 0.017 | -0.018 | -0.012 | 0.001 | 0.008 | 0.011 | 0 | -0.063 | 0.024 | 0.01
ACSL4 (UniProt O60488) | -0.011 | 0.008 | 0.004 | 0.018 | 0.02 | -0.018 | -0.051 | 0.029 | -0.032 | -0.074
ARMCX3 (UniProt Q9UH62) | 0.023 | -0.028 | -0.107 | -0.003 | 0.067 | -0.057 | -0.008 | 0.04 | 0.008 | -0.002
ABHD12 isoform 2 (UniProt Q8N2K0) | 0.005 | -0.004 | 0.028 | 0.058 | -0.068 | 0.044 | -0.077 | -0.025 | -0.02 | 0.019
ALDH1A1 (UniProt P00352) | 0.036 | -0.019 | 0.306 (active) | -0.012 | -0.04 | 0.015 | 0.019 | 0.014 | -0.011 | 0.034
ABCF3 (UniProt Q9NUQ8) | -0.025 | 0.014 | -0.053 | 0.001 | 0.044 | -0.04 | -0.003 | 0.012 | 0.011 | -0.062
ABHD16A (UniProt O95870) | -0.015 | 0.02 | 0.009 | 0.027 | -0.051 | 0.143 | -0.012 | -0.014 | -0.003 | -0.054
ABHD17B (UniProt Q5VST6) | 0.032 | 0.057 | 0.007 | 0.087 | 0.095 | 0.003 | -0.099 | 0.009 | -0.041 | 0.009
ARFGAP1 (UniProt Q8N6T3) | 0.159 | 0.1 | -0.03 | -0.016 | -0.043 | -0.004 | -0.475 (active) | 0.063 | -0.032 | -0.111
ADAMTS5 (UniProt Q9UNA0) | 0.003 | -0.062 | -0.01 | -0.011 | 0.014 | -0.222 | -0.041 | 0.016 | 0.031 | -0.083
ADK (UniProt P55263) | -0.028 | 0.075 | 0.463 | 0.046 | -0.005 | -0.062 | 0.324 | -0.023 | -0.015 | 0.016
AKR1B1 (UniProt P15121) | 0.031 | -0.022 | 0.086 | 0.028 | -0.136 | 0.016 | -0.036 | 0.03 | -0.009 | 0.038
AIFM2 (UniProt Q9BRQ8) | 0.057 | -0.006 | -0.072 | -0.03 | 0.024 | -0.105 | 0.411 (active) | -0.028 | -0.054 | 0
ANP32E (UniProt Q9BTT0) | 0.075 | 0.025 | 0.015 | 0.028 | -0.038 | 0.016 | -0.02 | -0.011 | -0.065 | 0.023
AGL (UniProt P35573) | -0.024 | -0.007 | -0.027 | -0.005 | 0.028 | -0.016 | 0.016 | 0.038 | 0.016 | -0.007

Reference: the supplement of paper PMC10849652
